What all share (assay): glycan array binding signal (z-score within array); higher = stronger binding
What all share (conditions): glycan notation: IUPAC condensed, linker removed

Assay [1] relates to Gal(b1-4)GlcNAc(b1-3)Gal(b1-4)GlcNAc(b1-3)Gal(b1-4)GlcNAc. The procedure, abridged: (§1)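 Glycan array data were curated from 3228 arrays in the Consortium for Functional Glycomics database and kept only where the protein sequence was available. Glycan names were converted to IUPAC-condensed notation, and columns mapping to the same glycan were averaged. The binding signal is a within-array Z-score, averaged across arrays of the same protein sequence at different concentrations or buffers and across linkers. Negative Z-scores can be read as non-binding.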

The subject of assay [2] is Gal(b1-6)Gal. The gist of the method:
as §1

Assay [3] has as its system Gal3S(b1-3)GlcNAc. The gist of the method: as §1
Assay [4] has as its system Gal(b1-4)GlcNAc(b1-3)Gal(b1-4)[Fuc(a1-3)GlcNAc(b1-6)]Gal(b1-4)Glc. The gist of the method: as §1
Assay [5] concerns Gal3S(b1-3)[Fuc(a1-4)]GlcNAc. The gist of the method: as §1
Assay [6] has as its system Gal(b1-4)GlcNAc(b1-3)Gal(b1-4)GlcNAc(b1-3)Gal(b1-4)GlcNAc(b1-3)Gal(b1-4)GlcNAc(b1-3)Gal(b1-4)GlcNAc(b1-2)Man(a1-3)[Gal(b1-4)GlcNAc(b1-3)Gal(b1-4)GlcNAc(b1-3)Gal(b1-4)GlcNAc(b1-3)Gal(b1-4)GlcNAc(b1-3)Gal(b1-4)GlcNAc(b1-2)Man(a1-6)]Man(b1-4)GlcNAc(b1-4)[Fuc(a1-6)]GlcNAc. The procedure, abridged: as §1
Assay [7] has as its system Gal(b1-4)GlcNAc(b1-3)Gal(b1-4)GlcNAc(b1-3)Gal(b1-4)GlcNAc(b1-3)Gal(b1-4)GlcNAc(b1-3)Gal(b1-4)GlcNAc(b1-3)Gal(b1-4)GlcNAc(b1-2)Man(a1-3)[Gal(b1-4)GlcNAc(b1-3)Gal(b1-4)GlcNAc(b1-3)Gal(b1-4)GlcNAc(b1-3)Gal(b1-4)GlcNAc(b1-3)Gal(b1-4)GlcNAc(b1-3)Gal(b1-4)GlcNAc(b1-2)Man(a1-6)]Man(b1-4)GlcNAc(b1-4)GlcNAc. The gist of the method: as §1
Assay [8] concerns Gal(b1-4)GlcNAc(b1-3)[Fuc(a1-3)GlcNAc(b1-6)]Gal(b1-4)Glc. The gist of the method:
as §1

Assay [9] has as its system Gal3S(b1-4)GlcNAc. The gist of the method:
as §1

Assay [10] concerns Gal3S(b1-4)[Fuc(a1-3)]GlcNAc. The gist of the method:
as §1

Assay [11] has as its system Gal(b1-4)GlcNAc(b1-3)Gal(b1-4)GlcNAc(b1-3)GalNAc. The procedure, abridged: as §1
Assay [12] concerns Gal(b1-4)GlcNAc(b1-3)Gal(b1-4)GlcNAc. The procedure, abridged: as §1
For assay [13], the system named is Gal(b1-4)GlcNAc. The procedure, abridged:
as §1

Assay [14] relates to Gal3S(b1-3)GalNAc. The gist of the method: as §1
In assay [15] the test system is Gal3S(b1-4)[Fuc(a1-3)]Glc6S. The gist of the method:
as §1

Assay [16] relates to Gal(b1-4)GlcNAc(b1-6)[Gal(b1-3)]GalNAc. The gist of the method:
as §1

In assay [17] the test system is Gal(b1-4)Glc. The gist of the method:
as §1

For assay [18], the system named is Gal3S(b1-4)Glc. The procedure, abridged: as §1
Assay [19] relates to Gal(b1-4)GlcNAc(b1-3)Gal(b1-4)[Fuc(a1-3)]GlcNAc(b1-3)Gal(b1-4)[Fuc(a1-3)]GlcNAc. The gist of the method:
as §1

Assay [20] relates to Gal(b1-4)GlcNAc(b1-3)GalNAc. The procedure, abridged:
as §1

About 410 targets per protein were measured; listed, in parts, are those with the strongest signals and a random draw of the rest.

On to Wza (Escherichia coli), P0A930, for which the “glycan array binding signal (z-score)” value was 2.94 in assay [1], -0.876 in assay [2] and 0.986 in [3].

With “SiiE (Salmonella typhimurium), A0A0H3NVH0”, the “glycan array binding signal (z-score)” value was 0.446 in assay [1], -0.187 in [4] and -0.012 in assay [5].

With AgI/IIC123-GFP (Streptococcus mutans), the “glycan array binding signal (z-score)” value in assay [6] is 5; in [7], 1.82; in assay [8], 0.19; in assay [9], -0.345; in assay [10], 0.852.

As for “AgI/II Vhelical-GFP (Streptococcus mutans)”, the figures for the “glycan array binding signal (z-score)” value in [6] and in assay [11] were -0.113 and 6.41, respectively.

Turning to BambL (Burhholderia ambifaria), Q0B4G1, the “glycan array binding signal (z-score)” value is -0.314 in assay [12] and 0.713 in [5].

On to “SpGH101 (Streptococcus pneumoniae), Q8DR60”, for which the “glycan array binding signal (z-score)” value was -0.157 in assay [13], 5.02 in assay [14] and 0.164 in assay [15].

Regarding GspB (Streptococcus gordonii), Q939N5, the “glycan array binding signal (z-score)” value in assay [1] is -0.783; in [16], -0.739.

LcI (Legionella pneumophila): the “glycan array binding signal (z-score)” value worked out at 0.081 in assay [17] and 3.4 in assay [18].

Turning to Epa22, the “glycan array binding signal (z-score)” value in [19] was -0.575; in assay [20] it was -0.621; in assay [8], -0.173.

For the origin of these results see the supplement of paper PMC8728848.
